Screening data as filed in PubChem.
Rows were chosen to be rich in hits. Some 6.5% of all compounds tested hit in one or more screens of this group.
HCMV antiviral: inhibitors of human cytomegalovirus; HFF cells, HCMV-luciferase reporter, 72 h; stronger effect = lower value; activity change, negative = inhibition, % at 57.5 µM; 410,000 tested, 4.5% active; AID 1259415; in the data active = activity change below about -60%; inconclusive = no clear call, values can overlap the other calls; inactive = above about -39%
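Human foreskin fibroblasts infected with luciferase-reporter HCMV at MOI 1 PFU/cell, compounds at two doses. Luciferase measured 72 h post infection; normalized to buffer-only basal and Salinomycin (10uM) controls.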
Vaccinia mCherry: inhibitors of vaccinia virus infection (mCherry reporter signal); Vaccinia virus mCherry reporter infection, fluorescence; Potency, µM (series often up to 36.5 µM), inactives show at the top dose activity change, negative = inhibition, usual class: inhibitors; 310,000 tested, 0.63% active; calls by dose curve; tested in A549 cells; note: potency is the fitted concentration of half-maximal effect; nearly all actives have a fitted effect of over 35% in size
Marburg entry inh: blocks Marburg virus binding to or entry into cells; Marburg virus pseudotyped entry inhibition, cell reporter; Potency, µM (doses to about 37.8 µM), without a hit: top-dose activity change, negative = inhibition, hits mostly inhibitors; 300,000 tested, 1.8% active; AID 540276; calls by dose curve; tested in HEK293 cells; note: potency is the fitted concentration of half-maximal effect
FMDV inh: antivirals against foot and mouth disease virus. FMDV antiviral cell-based qHTS. Potency, µM (titrated, usually from 57.9 µM), for the others: at the highest dose activity change, negative = inhibition, hits mostly inhibitors. 410,000 tested, 1.2% active; calls by dose curve; tested in HEK293T cells; note: read-out not given here; potency is the fitted concentration of half-maximal effect; nearly all actives have a fitted effect of over 45% in size
Vaccinia Venus: vaccinia inhibition (Venus reporter); Vaccinia virus Venus reporter expression, fluorescence; Potency, µM (doses to about 36.5 µM), for the others: at the highest dose activity change, negative = inhibition, hits mostly inhibitors; 330,000 tested, 0.46% active; calls by dose curve; tested in A549 cells; note: potency is the fitted concentration of half-maximal effect; nearly all actives have a fitted effect of over 30% in size
Lassa entry inh: inhibitors of Lassa virus binding or cell entry | 300,000 tested, 1.2% active | AID 540256 | Potency, µM (top dose mostly 37.9 µM), inactives show top-dose activity change, negative = inhibition, usual class: inhibitors | Lassa virus pseudotype entry inhibition, cell reporter; calls by dose curve; tested in HEK293 cells; note: potency is the fitted concentration of half-maximal effect; nearly all actives have a fitted effect of over 50% in size
Numbers without * were called inactive; i = inactive; u = inconclusive; x = not tested or not shown; [ ] = another dose, or the depositor's remark. % is set by controls: 0 for no effect and ±100 for the full control effect.

SMILES	HCMV antiviral	Vaccinia mCherry	Marburg entry inh	FMDV inh	Vaccinia Venus	Lassa entry inh
Cc1nc(-c2ccc(C)c(N3CCN(C(=O)Nc4cccc(Cl)c4C)CC3)c2)no1	-87.5*	-14.3%	x	u	u	-10.6%[46.1 µM]
CSCCC(NS(=O)(=O)c1ccc2c(c1)oc(=O)n2C)C(=O)Nc1ccc(Cl)cc1 (centres undefined)	-7.8	-10.1%	-13.0%[46.1 µM]	19.4%	-3.0%	-4.9%[46.1 µM]
CCOC(=O)c1ccc(NC(=O)C(C)Sc2nc(=O)cc(N)n2CCc2ccccc2)cc1 (centres undefined)	2.3	3.2%	5.01µM*	-11.8%	1.5%	-3.0%[46.1 µM]
COc1ccc(OC)c(CN2CCCC(c3nc(-c4ccncc4)ncc3-c3ccccc3C)C2)c1 (centres undefined)	x	-4.4%	x	3.7%	-6.8%	x
CCOc1ccc(C(=O)NC(=S)NCc2cccnc2)cc1	-15.8	-12.0%	u	-9.9%	-8.2%	6.6%
CCNC(=O)/C(C#N)=C/c1c(N2CCN(c3ccccc3)CC2)nc2c(C)cccn2c1=O	94.4	-1.9%	-15.2%	-18.3%	-11.4%	u
COC(=O)[C@@H]1[C@@H](CO)[C@@H]2Cn3c(ccc(Br)c3=O)[C@H]1N2S(=O)(=O)c1ccccc1F	-6.2	x	x	x	x	x
COc1ccc(C(=O)/C=C/c2cn(CC(O)CN3CCCCCC3)c3ccccc23)cc1OC (centres undefined)	-90.9*	u	u	-20.4%	-21.0%	u
CON(C)S(=O)(=O)c1cccc(C(=O)Nc2ccc(S(=O)(=O)NC3=NCCCCC3)cc2)c1	u	-11.4%	-28.4%	-24.5%	-22.1%	-11.9%
COc1ccc([N+](=O)[O-])cc1NS(=O)(=O)c1ccccc1	-6.4	i	u	20.3%	-10.0%	9.7%
COc1ccc(C(C(=O)NC2CCCC2)N(C(=O)c2ccoc2C)c2ccc(C)cc2)cc1 (centres undefined)	u	-8.7%	-25.5%	-7.2%	-15.4%	u
Cc1ccc(C2=CC(=O)N(CCC(N)=O)C2)cc1	48.6	x	x	x	x	x
Cc1ccc2cc(CN(CC3CCCO3)C(=S)Nc3ccccc3)c(=O)[nH]c2c1C (centres undefined)	-61.8*	u	u	-23.4%	-16.8%	u
CCC(Nc1ccc(-c2nc(-c3cccnc3)no2)cc1[N+](=O)[O-])c1ccccc1 (centres undefined)	-21.1	2.1%	-0.7%[46.1 µM]	0.0%	-2.8%	-12.0%[46.1 µM]
COc1ccc(NC(=O)C(C)n2nc(-c3cc(C)ccc3C)c3c(c2=O)CCCC3)cc1 (centres undefined)	-2.0	-8.5%	u	-26.4%	-9.6%	-17.2%[46.1 µM]
COc1ccccc1-c1c(C)nn2c(N3CCCCCC3)cc(C)nc12	-95.9*	u	u	28.2µM*	u	u
c1ccc(-c2nc(-c3ccncc3)no2)cc1	7.2	-14.2%	5.7%	38.2%	-5.3%	0.0%
COc1ccc(-c2cn3cc(C)ccc3n2)cc1Br	193.7	-27.0%	14.1µM*	0.0%	-21.2%	u
CCCCCS(=O)(=O)c1oc(-c2cccs2)nc1S(=O)(=O)c1ccc(C)cc1	-88.2*	-27.3%	-0.6%[46.1 µM]	28.2µM*	-27.9%	-10.2%[46.1 µM]
COc1ccc(-c2[nH]nc3nc(N4CCN(C(=O)c5ccoc5)CC4)cc(C(F)(F)F)c23)cc1	-77.2*	-27.4%	x	u	u	x
C=C1C[C@H]2[C@@H]3CCc4cc(OC)ccc4[C@H]3CC[C@]12C	-69.4*	-11.6%	x	-1.4%	-20.4%	x
CCc1ccccc1NC(=O)Nc1ccc2snnc2c1	-70.4*	-5.8%	9.0%[46.1 µM]	-1.2%	-6.0%	u
CC[C@H](CO)Nc1nc(Nc2cccc(Cl)c2)c2ncn(C(C)C)c2n1	-65.3*	u	x	6.6%	10µM*	x
Cc1[nH]c2ccccc2c1C(=O)C(=O)N1c2ccccc2CC1C (centres undefined)	-61.8*	u	u	u	u	-19.6%
CC(C)(C)C(=O)Cn1c(=N)n(Cc2ccccc2)c2ccccc21	-16.9	8.91µM*	u	-23.8%	u	3.2%
SMILES	HCMV antiviral	Vaccinia mCherry	Marburg entry inh	FMDV inh	Vaccinia Venus	Lassa entry inh
COC(=O)CSc1nnnn1-c1ccccc1	-3.7	x	u	-7.1%	20.1%	-3.3%
c1ccc(Cn2c(CN3CCCC3)nc3ccccc32)cc1	8.8	-8.3%	-27.3%	-19.4%	-14.1%	19.7%
CCCN(C)CCCOc1cc2nc(N3CCCN(C)CC3)nc(NC3CCN(C)CC3)c2cc1OC	x	u	x	x	12.6µM*	x
O=C(Nc1ccc(N2CCN(C(=O)c3ccccc3)CC2)cc1)c1ccc(Br)o1	-25.1	x	u	0.0%	-29.3%	-27.5%
COc1cc(NC(=O)c2cccc3c2C(=O)N(C2CCCCC2)C3)cc(OC)c1OC	-91.3*	-8.2%[7.34 µM]	u	u	-7.4%[7.34 µM]	u
COc1cc([N+](=O)[O-])cc(/C=N/NC(=O)c2cccnc2)c1O	-88.1*	x	x	-10.0%	x	x
O=C(/C=C/c1cn(CC(O)CN2CCCCC2)c2ccccc12)c1ccccc1 (centres undefined)	-84.5*	-6.6%	u	-6.3%	-14.8%	u
Cc1ccc(S(=O)(=O)N(CCCN2CCCC2=O)Cc2cc3c(C)ccc(C)c3[nH]c2=O)cc1	-63.7*	x	u	-21.7%	x	-14.5%
